Experimental data published in PubChem BioAssay (NCI).
About 83,000 compounds went through this panel and 20% of them were active in at least one assay; those are over-represented in the sample as a whole.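 How to read the values: 0–100, growth inhibition (40 = 60% inhibited); 0, no net growth; -100 to 0, cell death (-40 = 40% of starting cells died; -100 = all dead).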 A number with no mark means an inactive call. Activity calls are given as the source filed them. The calls were made as follows: active = growth percent below 10; inactive = the rest.

How the values were obtained:
Assay in all cases: NCI-60 one-dose screen, 48 h (100 = growth as untreated, 0 = no growth, -100 = all killed)
Settings in all cases: 10 µM unless noted
[1] = tested on: DU-145 prostate
[2] = tested on: K-562 leukemia
[3] = tested on: MALME-3M melanoma
[4] = tested on: MDA-MB-231 breast
[5] = tested on: RXF 393 renal
[6] = tested on: SF-268 CNS
[7] = tested on: SF-295 CNS
[8] = tested on: SF-539 CNS
[9] = tested on: UACC-257 melanoma
[10] = tested on: M14 melanoma
[11] = tested on: HCT-15 colon
[12] = tested on: HT29 colon
[13] = tested on: SNB-75 CNS
[14] = tested on: SNB-19 CNS
[15] = tested on: U251 CNS
[16] = tested on: PC-3 prostate
[17] = tested on: SK-MEL-5 melanoma
[18] = tested on: UACC-62 melanoma
[19] = tested on: LOX IMVI melanoma
[20] = tested on: SK-MEL-28 melanoma

Row | SMILES | growth [1] | growth [2] | growth [3] | growth [4] | growth [5] | growth [6] | growth [7] | growth [8] | growth [9] | growth [10] | growth [11] | growth [12] | growth [13] | growth [14] | growth [15] | growth [16] | growth [17] | growth [18] | growth [19] | growth [20]
1 | CC/C(=C(/c1ccc(Cl)cc1)c1ccc(OCCN2CCCCCC2)cc1)c1ccccc1 | 97.2% | 19.8% | 98.5% | 83% | 72.5% | 81.6% | 98.3% | 84.3% | 92.4% | 81.6% | 35.3% | 17% | 107% | 83% | 62.4% | 63.3% | 79.6% | 87% | 68.5% | 95.7%
2 | COc1ccc(-c2nc3cc(C(=O)NC4CCCCC4)ccc3n2C2CCCCC2)cc1 | 99.7% | 49.5% | 95.8% | 101% | 100% | 91.7% | 78.3% | 88% | 104% | 88.7% | 21.5% | 38.3% | 91.6% | 109% | 91.5% | 95.8% | 65.3% | 95.3% | 76.9% | 100%
3 | N=C(N)c1ccc(-c2ccc(-c3ccc(Cl)cc3Cl)s2)nc1 | 28.7% | -1.71% (active) | 100% | 74.3% | 79.8% | 89.8% | 58.4% | 83.5% | 101% | 74.7% | -15.2% (active) | 4.27% (active) | 92.4% | 56.3% | -10.6% (active) | 73.2% | 97.7% | 103% | -67.9% (active) | 116%
4 | CN1CC(c2ccccc2)C(C(=O)c2ccc(Br)cc2)C12C(=O)Nc1ccccc12 (stereo not given) | 104% | 75.3% | 99.4% | 94.7% | 92.6% | 91.2% | 93.9% | 102% | 103% | 102% | 95.7% | 87.2% | 96.1% | 89.9% | 94.1% | 70.7% | 99% | 78.4% | 97.3% | 114%
5 | COc1cccc(C2C(C#N)=C(N)Oc3c2ccc2ccccc32)c1 (stereo not given) | 16.9% | 6.44% (active) | 54.4% | 24.2% | 40.7% | 30.9% | 23.5% | -12% (active) | 82% | 9.7% (active) | 9.22% (active) | 7.48% (active) | 79.8% | 37.3% | 24.6% | 21.5% | -1.37% (active) | 37.6% | 14.6% | 69.3%
6 | CC(C)(C#N)c1cc(C(=O)Nc2cc(Nc3ncccc3-c3ncnc4nc[nH]c34)ccc2F)cc(C(F)(F)F)c1 | 66% | 5.56% (active) | 2.06% (active) | 18.3% | 91.7% | 66.2% | 74.5% | 32.1% | 12% | 6.18% (active) | 54% | 20.7% | 37% | 71.2% | 59.7% | 63.9% | 24.4% | 3.16% (active) | -9.46% (active) | 10.4%
7 | COc1ccc(C(c2cc(OC)c(OC)c(OC)c2)n2cncn2)cc1O (stereo not given) | 19.6% | 8.34% (active) | 70.2% | 43.1% | -13.8% (active) | 48.8% | 2.56% (active) | 9.34% (active) | 44.4% | -1.61% (active) | 14% | 5.3% (active) | 48.6% | 33.3% | 15.3% | 21.2% | 14.6% | 32% | 43.5% | 57%
8 | O=C(CNc1ncco1)Nc1ccc(S(=O)(=O)c2ccc(NC(=O)CNc3ncco3)cc2)cc1 | 115% | -6% (active) | -38.8% (active) | 14.6% | -38.6% (active) | 99.1% | 49.7% | -15.4% (active) | 10.3% | -28.8% (active) | -49.6% (active) | -93.2% (active) | 42.1% | 19.7% | -92.1% (active) | 40.1% | -60.4% (active) | -19.9% (active) | -81.8% (active) | 58.1%
9 | CCC(=C(c1ccc(OCCN(CC)CC)cc1)c1ccc(OCCN(CC)CC)cc1)c1ccc(Cl)cc1 | -19.7% (active) | 0.499% (active) | -81.4% (active) | -81.7% (active) | -54.3% (active) | -4.01% (active) | -68.5% (active) | -90.3% (active) | -65% (active) | -79% (active) | -81% (active) | -68% (active) | -73.6% (active) | -56.1% (active) | -87.8% (active) | -50.7% (active) | -98.2% (active) | -68.3% (active) | -87% (active) | -86.9% (active)
10 | N#C/C(Sc1nc2sc3c(c2c(=O)n1Cc1ccccc1)CCCC3)=C1/SC=C(c2ccc(Cl)cc2)N1c1ccccc1 | 119% | 82.5% | 89.8% | 86.4% | 90.9% | 78% | 88.9% | 72.3% | 108% | 90.5% | 117% | 98.7% | 71.2% | 82.3% | 72.8% | 84.2% | 95.9% | 90.3% | 82.1% | 109%
11 | CCCCCCCCOC(=O)c1c(C)[nH]c(/C=C2\N=C(c3ccc[nH]3)C=C2OC)c1C | 23.3% | 10.8% | -42.9% (active) | -5.15% (active) | -19.9% (active) | 24% | -34.7% (active) | 3.4% (active) | -15.2% (active) | -56.1% (active) | 1.19% (active) | -11.2% (active) | -20.8% (active) | 25.4% | -8.43% (active) | 18% | -99.2% (active) | -25.7% (active) | -44.9% (active) | -12.5% (active)
12 | O=S(=O)(c1ccc(NCSc2nc3ccccc3s2)cc1)c1ccc(NCSc2nc3ccccc3s2)cc1 | 106% | 77.3% | 90.5% | 86.4% | 99.1% | 97.5% | 98.6% | 103% | 94.7% | 96.1% | 106% | 87.8% | 81.6% | 95.9% | 90.6% | 64.9% | 97% | 83.5% | 91.1% | 110%
13 | Cc1ccc2c(c1)CC(O)CC1C(=O)N(CCO)CC(=O)N21 (stereo not given) | 111% | 101% | 100% | 92.4% | 90.5% | 99.7% | 101% | 102% | 81.1% | 103% | 106% | 96.1% | 83% | 102% | 95.4% | 96.8% | 104% | 97.3% | 96.2% | 102%
14 | C/C(=N\NC(=O)c1ccc(C(C)(C)C)cc1)c1ccc(O)cc1O | 29.3% | 12.9% | 28.4% | 37.4% | -9.15% (active) | 27.6% | 16.2% | 14.7% | 8.32% (active) | 23% | 16.5% | 25.3% | 54.7% | 40.1% | 25.2% | 33.8% | -41.9% (active) | 14.1% | -4.95% (active) | 36.1%
